From PubChem BioAssay
ATXN2 expr inh: reduces ATXN2 reporter expression in HEK-293 cells. HEK-293 ATXN2-luciferase reporter, luminescence, 24 h. AID 1745845. hit rate 0.72% among 360,000. Potency, µM (series often up to 57 µM), usual class: inhibitors; note: nearly all actives have a fitted effect of over 55% in size
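qHTS (up to 57 uM final) was run with 24 h compound exposure of reporter cells at 37 °C. Each well was multiplexed: SteadyGlo luminescence measured ATXN2-luciferase expression after a fluorogenic Gly-Phe-AFC viability readout (25 uM final).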
HepG2 viability: HepG2 cytotoxicity, counter-screen for TGF-b inhibitors | HepG2 CAGA-GFP viability, ATP luminescence, 18 h | Potency, µM (top dose mostly 46.1 µM), usual class: cytotoxic | hit rate 0.76% among 410,000 | AID 588856
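CellTiter-Glo luminescence gave cytotoxicity after 18 hours at 37 degrees C. The cells were HepG2 CAGA-GFP in 1% FBS DMEM, stimulated with 500 pg/mL TGF-beta after compound addition. %Activity was normalised to no-cell wells (complete cell-killing) and DMSO (no toxicity), and curves were fitted and classified.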
IL1B secr inh: inflammasome signaling inhibition, IL-1 beta readout | activity change, % at 57.5 µM | hit rate 4.7% among 360,000 | THP-1 LPS/ATP IL-1B secretion, AlphaLISA, 16 h; stronger effect = lower value | AID 743279; in the data active = activity change below about -50%; inconclusive = mostly about -30% to -49%
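THP-1 cells pretreated 1 hr with compounds (up to 57.5 uM final), then stimulated with LPS (250 ng/mL final) plus ATP (1.25 mM final); secreted IL-1B measured by AlphaLISA after 16 hr, decreased signal indicating inhibition.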
S2 tox: cell viability loss in ATXN counter-screen | S2 cells (HEK-293 line with an ATXN2-luciferase reporter) viability, CellTiter-Fluor protease fluorescence, 24 h | Potency, µM (series often up to 56.7 µM), hits mostly cytotoxic | hit rate 0.49% among 400,000 | AID 651635; note: nearly all actives have a fitted effect of over 40% in size
TGFb SMAD3 inh: inhibitors of TGF-b signaling. HepG2 CAGA-GFP TGF-b/SMAD3 reporter, GFP fluorescence, 18 h; TGF-beta stimulated, 500 pg/mL final. Potency, µM (titrated, usually from 46.1 µM), hits mostly inhibitors. hit rate 1.2% among 410,000; note: nearly all actives have a fitted effect of over 65% in size
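Per well, imaged GFP fluorescence of HEPG2 CAGA-GFP cells gives the signal; cells get compound, then TGF-beta (500 pg/mL final), 18 h at 37 degrees C; %Activity versus -TGF-beta and +DMSO controls.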
Numbers stand for hits; . = inactive; ? = inconclusive; / = no result shown; ! = not confirmed by another sample; [ ] = remark or other dose. Compounds with a hit are over-represented: about 5.7% of the library has one in this group of screens. Unless noted, calls come from the whole dose curve; as a rule, active = well fitted curve in the direction sought with a large enough effect; inconclusive = small, poorly fitted or top-dose-only effect, or another doubt; inactive = no such curve, though single readings can be large; an effect the other way counts as inactive or inconclusive.

SMILES	ATXN2 expr inh	HepG2 viability	IL1B secr inh	S2 tox	TGFb SMAD3 inh
COc1ccc(NC(=O)C(c2ccncc2)n2c(=O)c(-c3ccccc3)nc3ccccc32)cc1 (centres undefined)	/	/	-56	/	/
Cc1onc(-c2ccccc2Cl)c1C(=O)NCc1nc(-c2ccc(C(F)(F)F)cc2)no1	.	.	-76	.	?
CCN(CC)c1ccc(NS(=O)(=O)c2ccc3c(c2)CCCN3C(C)=O)c(C)c1	?	.	/	.	?
Cc1nc(-c2cccc(NC(=O)c3ccc(-n4nccc4C)cc3)c2)cs1	?	.	-83.8	?	?
COc1ccc(Cn2c(CO)cnc2SCc2cccc(C)c2)cc1	.	.	/	.	.
OC(COc1ccccc1)CN1CCN(C(c2ccccc2)c2ccccc2)CC1 (centres undefined)	.	.	?	.	14µM
C(=C\c1ccnc2ccccc12)/c1ccc(N2CCNCC2)cc1	/	.	/	/	?
COc1ccccc1/C=N/NC(=O)CSc1cc(C)nc2ccccc12	.	.	-66	.	.
CCOC(=O)c1cc(-c2ccccc2)n(CCC(=O)Nc2ccc(Cl)c(C(F)(F)F)c2)c1C	/	11µM	/	/	3.5µM
Cc1cccc(NC(=O)CSc2nc3ccccc3c3nc(CCn4cncc4C)nn23)c1	?	13µM	/	/	?
O=C1ON=C(c2ccccc2)/C1=C/c1ccc(-c2ccccc2[N+](=O)[O-])o1	.	.	-110	.	20µM
Cc1ccc(Cn2c(CNC(=O)Cc3cccc([N+](=O)[O-])c3)nc3cccnc32)cc1	/	.	/	/	.
CCN1C(=O)C(CC(=O)Nc2ccc(OC)cc2)N(CCc2ccccc2)C1=S (centres undefined)	.	.	-76	.	.
COC(=O)c1cc2ccc(OC)cc2c2cc(OC)c(OC)cc12	?	.	-61.0	?	.
COc1ccc(-c2cc3ncc(-c4ccccc4)c(N)n3n2)cc1	.	.	-54.8	.	?
CCOC(=O)[C@]12CCC=C1N(Cc1cccc3ccccc13)C(=O)[C@H](CC(=O)NCc1cccs1)C2	.	/	-69	?	/
Cn1nnc2c[n+](CC(=O)c3ccc(Cl)cc3)cc(Br)c21	.	.	-99	.	?
Cc1ccccc1-c1ccc(CN2C(C(C)C)C(=O)N(Cc3cn(CCC4OCCO4)nn3)CCS2(=O)=O)cc1 (centres undefined)	?	.	-57	?	?
COCCNC(=O)c1c(NC(=O)Cc2coc3cc(C)ccc23)sc2c1CCCC2	.	.	/	.	.
O=C(COC(=O)c1ccc([N+](=O)[O-])o1)NC1CCCC1	.	.	.	?	.
Cc1cccc2cc3c(N)c(C(=O)N4CCOCC4)sc3nc12	.	.	-55	.	.
O=C(CCN1C(=O)/C(=C/c2ccccc2Cl)SC1=S)N1CCCC1	.	.	-64	.	.
Cc1ccc(-n2cc(CNCCCN3CCCC3=O)c(-c3ccc(F)cc3)n2)cc1	.	.	-68	/	?
O=C(Nc1nnc(COc2ccccc2F)s1)Nc1ccccc1F	.	.	.	.	?
COc1ccc(CNC(=O)c2ccc3nc(CCc4ccccc4)oc3c2)cc1OC	28µM	.	/	?	.
SMILES	ATXN2 expr inh	HepG2 viability	IL1B secr inh	S2 tox	TGFb SMAD3 inh
Cc1ccccc1NC(=O)C(Cl)=C(Cl)Cl	.	.	-97.0	.	?
O=C(c1ccccc1)c1coc2ccc(O)c(Cl)c12	.	.	.	.	.
CC(C)(C)OC(=O)C(Cc1ccc(OC(C)(C)C)cc1)NC(=O)CNC(=O)OCc1ccccc1 (centres undefined)	.	.	-71	.	?
O=C(Nc1ccc(-c2cn3cccnc3n2)cc1)c1ccccc1F	/	.	/	/	?
COc1cccc(CNC(=O)C2CCCCN2S(=O)(=O)c2ccc(F)cc2)c1 (centres undefined)	.	.	/	.	.
Nc1nc(-c2ccc(-c3ccccc3)cc2)cs1	.	.	.	.	.
c1cncc(OC2CCN(Cc3ccc4c(c3)CN(Cc3ccc5c(c3)OCCO5)CCO4)CC2)c1	/	/	/	.	/
COCCCNC(=O)CSc1c2c(nc3ccc(Cl)cc13)CCCC2	/	.	-155.5	.	12.6µM!
Cc1ccc(CNC(=O)c2cc(Sc3ccc(F)cc3F)nc3ccccc23)cc1	/	.	/	/	.
Cc1ccc(OCCC(=O)OCC(=O)N2CCN(S(=O)(=O)c3ccc(Cl)cc3)CC2)cc1	.	.	-59	.	.
CC1CCC(NC(=O)COc2ccc(C(=O)c3ccccc3)cc2)CC1 (centres undefined)	.	.	-64.8	.	.
Cc1cccc(OCC(=O)N(Cc2ccc(C(C)(C)C)cc2)Cc2ccco2)c1	/	.	/	/	.
O=C(c1cccs1)N1CCN(Cc2ccccc2)CC1	.	.	.	.	.
Cc1ccc(NC(=O)CN2C(=O)CCn3nc(-c4cccn4C)cc32)c(Cl)c1	.	.	/	.	.
COc1cc(OC)c(OC)cc1/C=N/Nc1nc2ccccc2[nH]1	/	.	.	.	.
COc1ccc(-c2ncncc2-c2csc(C)n2)c(O)c1OC	.	.	.	.	.
Cc1[nH][nH]c(=O)c1C(c1ccc(O)c(Br)c1)c1c(C)[nH][nH]c1=O	.	.	-73	.	.
CCCCN(CCCC)C(=O)CSc1nnc(-c2cc(OC)c(OC)c(OC)c2)o1	.	.	-54	.	.
COc1ccc(N=C2NC(=O)/C(=C\C=C\c3ccco3)S2)cc1	.[11.3 µM]	.	-63	?	.
CCOc1ccc(S(=O)(=O)Nc2cccc(OC)c2)c2cccnc12	.	.	/	.	.
CCCC(=O)Nc1nc(C(=O)OCC)cs1	.	.	.	.	.
N#Cc1c2c(c(Cl)n3c1nc1ccccc13)CCCC2	/	.	/	/	.
O=C(NCC1Cc2cccc(-c3ncccn3)c2O1)c1cccc(-c2ccccc2F)c1 (centres undefined)	/	/	/	.	/
O=C(Cc1ccc2c(c1)OCO2)N1CCOc2ccc(CN3CCOCC3)cc2C1	/	/	/	.	/
CC[n+]1c(C)sc2cc(OC)ccc21	.	.	-67	.	.
C#CC[N+]1(CC#Cc2ccccc2)CCOCC1	.	.	.	.	.
Cc1c(C(=O)NCC(c2ccc(Cl)cc2)N2CCOCC2)oc2ccccc12 (centres undefined)	.	.	/	?	?
COc1ccc(CNC(=O)CN(Cc2ccco2)C(=O)CNS(=O)(=O)c2ccccc2)cc1	.	.	-67	.	.
CCN(CC)c1nc(C#N)nc(N2CCOCC2)n1	/	.	/	/	.
C(=C\c1ccccc1)/CN1CCN(C(c2ccccc2)c2nnnn2C2CCCC2)CC1 (centres undefined)	.	.	.	?	?
